Bioassay records (PubChem)
ERG-DNA inh – ERG Ets/DNA interaction inhibition. 370,000 tested, 0.028% active. Potency, µM (highest dose often 76.9 µM), inactives show at the top dose FP activity, negative = inhibition, actives largely listed as inhibitors. fluorescence polarization, His-ERG Ets domain / labelled DNA; active means well fitted inhibition curve with a large enough effect in the polarisation, with a control signal flat; the % refers to the polarisation;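 further: polarization taken with two DNA probes labelled with fluorescein and Texas red; % of control where 0% means no effect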
Target sequence (P11308 whole entry, looked up, the tested form may be a part): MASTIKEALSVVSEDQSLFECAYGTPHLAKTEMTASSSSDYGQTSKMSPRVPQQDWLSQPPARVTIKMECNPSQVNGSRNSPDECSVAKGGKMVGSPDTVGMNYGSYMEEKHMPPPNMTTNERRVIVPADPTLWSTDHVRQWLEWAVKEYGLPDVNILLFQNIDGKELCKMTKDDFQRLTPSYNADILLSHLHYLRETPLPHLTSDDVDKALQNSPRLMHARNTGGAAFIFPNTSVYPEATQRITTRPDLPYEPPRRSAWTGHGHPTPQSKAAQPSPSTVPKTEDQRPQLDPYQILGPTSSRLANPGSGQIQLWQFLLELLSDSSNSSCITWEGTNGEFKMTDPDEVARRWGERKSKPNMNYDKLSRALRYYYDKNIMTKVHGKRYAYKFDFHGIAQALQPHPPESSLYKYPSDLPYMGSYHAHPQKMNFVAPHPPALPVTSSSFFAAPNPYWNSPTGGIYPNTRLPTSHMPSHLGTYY
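His-tagged ERG Ets domain (1 uM in the protein solution; 300mM KCl, 50mM Tris-HCl, 1mM EDTA, 1mM DTT, pH 7.5) received compound, then a probe mix of 5 nM fluorescein-DNA and 100nM Texas-615-DNA. Fluorescence polarization was read for both dyes.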
BRCA1 expr act – activators of BRCA1 expression | 380,000 tested, 1.1% active | Potency, µM (highest dose often 46.1 µM), inactives show at the top dose activation, usual class: activators | MCF7-BRCA1-FFLuc reporter, luminescence, 48 h; response scale: scaled: vehicle 0%, 10 µM genistein 100%; further: nearly all actives have a fitted effect of over 80% in size
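Compounds are tested at multiple concentrations on MCF7 BRCA1-luciferase reporter cells seeded at 2000 per well; after 48 h, a single luminescence end-point is taken and curves fitted to the normalized data.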
Mito fusion yeast – mitochondrial division inhibition or fusion activation | 320,000 tested, 0.23% active | S. cerevisiae fusion-defective mutant growth rescue, CellTiterGlo 48 h | Potency, µM (titrated, usually from 46.1 µM), for inactives: at the top dose growth rescue (activation), hits mostly activators | AID 485298; further: % of control where 0% means no effect; nearly all actives have a fitted effect of over 45% in size
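Read-out: ATP-based luminescence (CellTiterGlo, 10 min ambient) reporting growth of fusion-defective ts yeast after 48 hours at 37C on glycerol/ethanol YPEG medium in the presence of compound.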
B2AR arrestin – beta2AR (human) beta-arrestin recruitment activity | beta-arrestin recruitment to beta2AR, cell-based reporter | 330,000 tested, 0.02% active | Potency, µM (titrated, usually from 46.1 µM), for the others: at the top dose activation, most hits filed as activators | AID 492947;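 further: 0% = DMSO controls and full agonism = EC100 isoproterenol or metaproterenol; nearly all actives have a fitted effect of over 65% in size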
* = called active by the depositor; ? = inconclusive; / = no result shown; ! = not active in a repeat. Sampled rows, rich in hits. Any-hit rate of the full collection: about 1.2%. Unless noted, the call rests on the fitted dose curve; in most records, active means well fitted curve in the direction sought with a large enough effect; inconclusive means small, poorly fitted or top-dose-only effect, or another doubt; inactive means no such curve, though single readings can be large; an effect the other way counts as inactive or inconclusive. Potency means the concentration at half of the fitted maximal effect.

SMILES	ERG-DNA inh	BRCA1 expr act	Mito fusion yeast	B2AR arrestin
Cc1cccc(-c2noc(-c3ccccc3C(=O)NCC3CCCO3)n2)c1 (stereo not drawn)	6.0%	6.31µM*	13.8%	0.1%
CC(C)OCC(O)CN1CCC(Cc2ccccc2)CC1 (stereo not drawn)	-1.0%	-0.3%	0.9%	0.2%
O=C(c1cc(COc2ccccc2)on1)N1CCCC(OCc2cccnc2)C1 (stereo not drawn)	-0.9%	47.3%	-0.9%	3.2%
COc1cc2c(cc1OC)C(c1ccc(Cl)cc1)N(c1cccc(C#N)c1)C(=O)C2 (stereo not drawn)	-7.8%	/	/	/
Cc1cc(C)n(-c2nc(NC(C)C)nc(NC(C)C)n2)n1	2.3%	-29.0%	-1.4%	12.6µM*
Cc1noc2ncnc(N3CCCC(C(=O)Nc4cccc(C(F)(F)F)c4)C3)c12 (stereo not drawn)	-0.6%	/	/	/
Nc1nc(CSc2ncccn2)nc(Nc2ccccc2)n1	/	3.98µM*	-1.2%	-1.0%
COc1cccc(/C=N/Nc2ncccc2[N+](=O)[O-])c1OC	-3.8%	?	-5.7%	-0.3%
O=C1CC(c2ccco2)Cc2[nH]c(=O)c(C(=O)Nc3ccccc3)cc21 (stereo not drawn)	/	-8.1%	/	/
COC(=O)c1cc2occc2n1Cc1nc(-c2ccccc2)oc1C	-1.2%	/	/	/
CCc1ccc(OC(=O)Nc2ccccc2)cc1	-2.9%	2.82µM*	2.7%	-0.7%
Cc1cc(C(=O)COC(=O)c2ccc3c(c2)OCO3)c(C)n1Cc1cccs1	0.5%	5.01µM*	3.5%	0.2%
COc1ccc(C(=O)O/N=C(\N)c2ccc(Br)cc2)cc1	4.6%	96.1%	10µM*	-0.6%
COc1ccc(-n2nc(C(=O)NCC(=O)N3CCN(c4ccccc4F)CC3)c3ccccc3c2=O)cc1OC	7.3%	8.91µM*	14.3%	-0.5%
Nc1c(Cl)cc(C2=NCCn3nc4cc(C(F)(F)F)ccc4c32)cc1Cl	7.4%	-73.4%	12.6µM*	0.3%
CCCCN(CC)CCCNC(=O)Nc1sc2nc3n(c(=O)c2c1C)CCC(C)CC3 (stereo not drawn)	-4.6%	/	/	/
C#CCN1C(C)=C(C(=O)OC)C(c2cccc([N+](=O)[O-])c2)C(C(=O)OCC)=C1C (stereo not drawn)	6.9%	-36.0%	4.61µM*!	-0.2%
Cc1nn(CC2CC2)c(=O)n1-c1ccccc1F	10.7%	-2.9%	-7.0%	0.2%
Cc1cccc(C(=O)OCC(=O)c2ccc3c(c2)OCO3)c1O	8.3%	6.31µM*	-1.2%	-0.6%
S=C(N/N=C/c1ccc(Br)cc1)N1CCCCC1	-8.6%	8.91µM*	-12.3%	0.4%
COc1cc(NC(=O)C(C)C)ccc1NC(=O)c1cc2ccccc2o1	-0.2%	8.91µM*	8.6%	-0.5%
Cc1ccc(Cl)cc1NC(=O)Cn1c(=O)n(C(C)C)c(=O)c2oc3ccccc3c21	0.0%	/	/	/
COc1cccc(-c2nc(-c3ccccn3)no2)c1OC	-3.7%	4.47µM*	0.9%	-0.1%
CCOC(=O)Cn1c(=N)n(Cc2ccc(C(C)(C)C)cc2)c2ccccc21	3.3%	/	/	/
O=C(Cn1ncc2c3ccccc3n(Cc3cccc(Cl)c3)c2c1=O)NC1CCCCCC1	-2.6%	/	/	/
SMILES	ERG-DNA inh	BRCA1 expr act	Mito fusion yeast	B2AR arrestin
COc1ccc(C2=NS(=O)(=O)N(C)C(C(=O)Nc3ccc(OC(F)(F)F)cc3)=C2)cc1	-0.9%	/	/	/
Cc1ccc(C)c(Cn2nc(C)n3c(cc4cc(C)ccc43)c2=O)c1	-0.4%	24.3%	/	/
Cc1ccc(N2CC(c3nnc(Cc4ccc(F)cc4Cl)o3)CC2=O)cc1 (stereo not drawn)	-6.0%	/	/	/
COC(=O)c1ccn(Cc2ccccc2Cl)n1	-12.2%	12.6µM*	-3.2%	-0.1%
CC1=C/C(=N\NC(=S)NCc2ccccc2)CC1	-2.7%	29.8%	-31.1%	7.08µM*
COc1ccc(CN2C(=O)N(c3ccccc3)C(=O)C2c2ccccc2)cc1COc1ccc(NC(C)=O)cc1 (stereo not drawn)	/	-26.9%	/	/
O=C(COc1cc(F)ccc1[N+](=O)[O-])Nc1ccc2c(c1)OCO2	-5.0%	3.55µM*	-1.6%	-0.1%
O=C(Nc1nccs1)c1ccc(-c2ccccc2Cl)o1	/	94.6%	?	-0.8%
Cc1ccc(C(=O)c2cc3ccccc3o2)cc1C	0.7%	11.2µM*	2.0%	0.0%
C=CCn1c(C)nc2c(sc3nc4c(cc32)COC(C)(C)C4)c1=O	-4.8%	6.31µM*	-3.3%	0.7%
CCC(Sc1nc2ccccc2c2nc(CCc3c(C)n[nH]c3C)nn12)C(=O)Nc1ccc(OC)cc1 (stereo not drawn)	7.5%	/	/	/
CCCCN1C(=O)c2[nH]nc(-c3ccccc3O)c2C1c1ccc(OCc2ccccc2)cc1 (stereo not drawn)	9.0%	/	/	/
Cc1cc(Nc2ncc(Cl)cc2Cl)n(-c2ccccc2C)n1	-5.7%	-22.6%	22.4µM*	2.8%
COc1ccc(C(=O)CSc2nccn2C)cc1	2.2%	8.91µM*	-23.6%	-0.3%
Cc1ccc2nc(-c3ccccn3)oc2c1	0.5%	?	-8.1%	0.1%
Cc1ccc(Cl)cc1N1CCN(C(=O)c2ccc(NC(=O)c3nsc4ccccc34)cc2)CC1	1.3%	/	/	/
CCN(CC)c1ccc(NC(=O)C2CCN(S(=O)(=O)c3ccc4c(c3)oc(=O)n4C)CC2)c(C)c1	1.7%	9.1%	/	/
COc1cc(C)ccc1OCCCOc1ccccc1Cl	3.3%	12.6µM*	-4.1%	-0.4%
CCN(CC)S(=O)(=O)c1ccc(NC(=O)CSc2nnc3c(n2)[nH]c2ccccc23)cc1	/	10.7%	/	/
Cc1cccc(OCCn2c(=O)sc3ccccc32)c1	-1.8%	3.55µM*	7.7%	0.1%
O=C(CSc1nnc(-c2ccc(F)cc2)o1)N1CCCCC1	5.3%	8.91µM*	4.8%	-0.3%
Cc1ccc(Nc2nc(N)nc(CSc3nc4ccccc4s3)n2)cc1	5.3%	-75.8%	-7.8%	-0.2%
O=C(CSc1nnc(NC(=O)c2ccccc2F)s1)NCC1CCCO1 (stereo not drawn)	2.2%	12.6µM*	1.4%	-0.4%
COc1ccc(C(=O)NNC(=O)c2cc3cccc(OC)c3oc2=O)cc1	5.7%	-14.7%	2.9%	0.4%
O=C(CSc1ccc2ccccc2n1)N1CCC(c2noc3ccc(F)cc23)CC1	-6.8%	-31.1%	20µM*	-0.3%
SMILES	ERG-DNA inh	BRCA1 expr act	Mito fusion yeast	B2AR arrestin
O=C(/C=C/c1c(F)cccc1Cl)N1CCOCC1	4.3%	10µM*	4.4%	0.0%
CCOc1ccccc1NC(=O)COn1nnc2ccc(Cl)cc21	2.7%	-18.7%	11.2µM*	0.2%
COc1ccc(Cc2nc3ccc(C(=O)N4CCCC4)cc3o2)cc1OC	-17.3%	-14.2%	-3.6%	-1.0%
CN(C)S(=O)(=O)c1ccc(C(=O)Nc2ccccn2)cc1	/	14.1µM*	3.4%	0.3%
Nc1ccc2nc(CCCCc3nc4ccccc4[nH]3)[nH]c2c1	-7.6%	-2.5%	-1.5%	0.0%
CCOc1cc(CNCCSc2nnnn2-c2ccccc2)cc(Cl)c1OC	1.4%	/	/	/
COc1ccc(CNC(=O)CSc2nc(-c3ccc(OC)c(OC)c3)cc(C(F)(F)F)n2)cc1	2.9%	4.1%	/	/
O=C(CSc1nnc(-c2cccs2)o1)c1cccs1	/	92.1%	-3.9%	0.6%
Cc1nn2c(C)c(C(=O)N3CCN(c4ccccc4)CC3)cnc2c1-c1ccccc1	3.6%	/	/	/
Cc1ccnc(NCc2cc(C)ccc2O)c1	0.7%	85.2%	-6.4%	-0.1%
